# Records with an inconclusive call do not appear. Where a call stands in place of a potency, no number is given. Values without a mark were called inactive. Calls of active or inactive are those of the source. The call rests on the fitted dose curve; in most records, active means well fitted inhibition curve with a large enough effect; inconclusive means small, poorly fitted or top-dose-only effect; inactive means flat fitted curve, though single readings scatter.
# Columns and labels:
# PAD = assay: qHTS profiling for inhibitors of Plasmodium falciparum proliferation (AID 504749); further: potency means the concentration at half of the fitted maximal effect; settings: P. falciparum in erythrocytes, SYBR Green DNA, 72 h; series mostly up to 28.7 µM
# Method in brief: (§1)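 P. falciparum-infected erythrocytes (0.3% parasitemia, 2.5% hematocrit final) were exposed to compounds for 72 h at 37 C in 5% CO2, then lysed with SYBR Green buffer overnight at room temperature; parasite DNA fluorescence was normalized to artemisinin and DMSO controls.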
# PC15 = assay: as above; settings: P. falciparum in erythrocytes, SYBR Green DNA, 72 h; series mostly up to 28.7 µM
# Method in brief: as §1
# PC26 = assay: as above; settings: P. falciparum in erythrocytes, SYBR Green DNA, 72 h; series mostly up to 28.7 µM
# Method in brief: as §1
# PC49 = assay: as above; settings: P. falciparum in erythrocytes, SYBR Green DNA, 72 h; series mostly up to 28.7 µM
# Method in brief: as §1
# SC27B = assay: as above; settings: P. falciparum in erythrocytes, SYBR Green DNA, 72 h; series mostly up to 28.7 µM
# Method in brief: as §1
# TAB109 = assay: as above; settings: P. falciparum in erythrocytes, SYBR Green DNA, 72 h; series mostly up to 28.7 µM
# Method in brief: as §1
# TAB113 = assay: as above; settings: P. falciparum in erythrocytes, SYBR Green DNA, 72 h; series mostly up to 28.7 µM
# Method in brief: as §1
# TAB165 = assay: as above; settings: P. falciparum in erythrocytes, SYBR Green DNA, 72 h; series mostly up to 28.7 µM
# Method in brief: as §1
# W2 = assay: as above; settings: P. falciparum in erythrocytes, SYBR Green DNA, 72 h; series mostly up to 28.7 µM
# Method in brief: as §1
# HEK293 = assay: Cytotoxic Profiling of Annotated Libraries Using Quantitative High-Throughput Screening (AID 1296008); settings: Five cell lines viability, CellTiter-Glo ATP luminescence, 48-72 h; max response: active compounds read low
# Method in brief: (§2)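 Compounds were pin-transferred onto cells and incubated 48 or 72 hr at 37 degree Celsius, 95% humidity. CellTiter-Glo was added, plates sat 10 min at room temperature, then ATP-coupled luminescence was imaged as the viability read-out.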
# HaCat [1] = assay: as above; settings: Five cell lines viability, CellTiter-Glo ATP luminescence, 48-72 h; max response: active compounds read low
# Method in brief: as §2
# KB-3-1 = assay: as above; settings: Five cell lines viability, CellTiter-Glo ATP luminescence, 48-72 h; max response: active compounds read low
# Method in brief: as §2
# NIH3T3 = assay: as above; settings: Five cell lines viability, CellTiter-Glo ATP luminescence, 48-72 h; max response: active compounds read low
# Method in brief: as §2
# HACAT [2] = assay: qHTS assay to identify novel small-molecules to repurpose for Merkel cell carcinoma treatment (AID 1296009); settings: MCC and control cell lines, CellTiter-Glo viability, 72 h; at 44.8 µM (top of the series) unless noted
# Method in brief: (§3)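 Cells exposed to NPC (8-point) and MIPE (11-point) compound dilutions for 72 hr at 37 degree celsius; viability read by CellTiter-Glo luminescence, normalized to no-cell and DMSO in-plate controls.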
# MCC-13 = assay: as above; settings: MCC and control cell lines, CellTiter-Glo viability, 72 h; series mostly up to 46 µM
# Method in brief: as §3
# MCC-26 = assay: as above; settings: MCC and control cell lines, CellTiter-Glo viability, 72 h; series mostly up to 46 µM
# Method in brief: as §3
# MKL-1 = assay: as above; settings: MCC and control cell lines, CellTiter-Glo viability, 72 h; series mostly up to 46 µM
# Method in brief: as §3
# CRL-7250 [3] = assay: Cytotoxic Profiling of Annotated Libraries Using Quantitative High-Throughput Screening (AID 1296008); settings: Five cell lines viability, CellTiter-Glo ATP luminescence, 48-72 h; max response: active compounds read low
# Method in brief: as §2
# CRL-7250 [4] = assay: qHTS assay to identify novel small-molecules to repurpose for Merkel cell carcinoma treatment (AID 1296009); settings: MCC and control cell lines, CellTiter-Glo viability, 72 h; at 44.8 µM (top of the series) unless noted
# Method in brief: as §3
# Further: nearly all actives have a fitted effect of over 60% in size.
compound,measurement,setting,value
Cc1ncc2n1-c1ccc(Cl)cc1C(c1ccccc1F)=NC2,Potency,PAD,inactive
same,Potency,PC15,inactive
same,Potency,PC26,inactive
same,Potency,PC49,inactive
same,Potency,SC27B,inactive
same,Potency,TAB109,inactive
same,Potency,TAB113,inactive
same,Potency,TAB165,inactive
same,Potency,W2,inactive
same,max response,HEK293,-4.93%
same,outcome,HaCat [1],inactive
same,max response,KB-3-1,-24.4%
same,max response,NIH3T3,-10.5%
same,outcome,HACAT [2],inactive
same,Potency,MCC-13,inactive
same,Potency,MCC-26,inactive
same,Potency,MKL-1,inactive
Clc1ccc(CO/N=C(\Cn2ccnc2)c2ccc(Cl)cc2Cl)c(Cl)c1,Potency,PAD,2.51 µM (active)
same,Potency,PC15,3.16 µM (active)
same,Potency,PC26,4.26 µM (active)
same,Potency,SC27B,3.16 µM (active)
same,Potency,TAB109,3.55 µM (active)
same,Potency,TAB113,2.51 µM (active)
same,Potency,TAB165,1.41 µM (active)
same,Potency,W2,1.69 µM (active)
same,max response,CRL-7250 [3],-2.86%
same,max response,KB-3-1,0.479%
same,Potency,MCC-26,inactive
CN1CCC(N(Cc2ccccc2)c2ccccc2)CC1,max response,CRL-7250 [3],-21.6%
same,outcome,HaCat [1],inactive
same,max response,NIH3T3,-20.5%
same,outcome,HACAT [2],inactive
same,Potency,MCC-13,inactive
same,Potency,MCC-26,inactive
same,Potency,MKL-1,inactive
CC(=O)OC1(c2ccccc2)CCN(CCc2ccccc2)CC1,max response,HaCat [1],-10.1%
same,max response,KB-3-1,-24%
same,max response,NIH3T3,-21.5%
same,Potency,MKL-1,inactive
Cc1nc2ccccc2c(=O)n1-c1ccccc1Cl,max response,CRL-7250 [3],-16.7%
same,max response,HaCat [1],-9.75%
same,max response,KB-3-1,-1.49%
same,Potency,MCC-13,inactive
same,Potency,MCC-26,inactive
same,Potency,MKL-1,inactive
O=C(O)COC(=O)Cc1ccccc1Nc1c(Cl)cccc1Cl,outcome,CRL-7250 [4],inactive
CCC(=O)O[C@]1(C(=O)CCl)[C@@H](C)C[C@H]2[C@@H]3CCC4=CC(=O)C=C[C@]4(C)[C@@]3(F)[C@@H](O)C[C@@]21C,outcome,CRL-7250 [4],inactive
CN1C(=O)CN=C(c2ccccc2)c2cc(Cl)ccc21,max response,HaCat [1],-27.5%
same,max response,KB-3-1,-19.7%
same,Potency,MCC-26,inactive
same,Potency,MKL-1,inactive
Cc1cn([C@H]2C[C@H](F)[C@@H](CO)O2)c(=O)[nH]c1=O,outcome,CRL-7250 [4],inactive
CCN(CC)C(=O)c1cccc(C)c1,outcome,CRL-7250 [4],inactive
O=C1NCN(c2ccccc2)C12CCN(CCCOc1ccc(F)cc1)CC2,Potency,W2,5.36 µM (active)
same,max response,KB-3-1,25%
same,Potency,MCC-13,inactive
same,Potency,MKL-1,inactive
CC1=CC(=O)c2ccccc2C1=O,outcome,CRL-7250 [4],inactive
O=C(O)C1CCC1,outcome,CRL-7250 [4],inactive
O=C(CCl)c1ccc(Cl)cc1Cl,outcome,HaCat [1],inactive
same,max response,NIH3T3,-36.1%
same,outcome,HACAT [2],inactive
same,Potency,MCC-13,inactive
same,Potency,MCC-26,inactive
O=S(=O)(c1cccc2cnccc12)N1CCCNCC1,outcome,CRL-7250 [4],inactive
Oc1ccc(O)cc1,outcome,CRL-7250 [4],inactive
C[C@H](O)C(=O)Nc1c(I)c(C(=O)NC(CO)CO)c(I)c(C(=O)NC(CO)CO)c1I,outcome,CRL-7250 [4],inactive
CCCCCC(N)=O,outcome,CRL-7250 [4],inactive
CCN(CC)C(=O)N1CCN(C)CC1,outcome,CRL-7250 [4],inactive
CCOC(=O)c1ccc(OC(=O)CCCCCN=C(N)N)cc1,outcome,CRL-7250 [4],inactive
C[C@]12Cc3nonc3C[C@@H]1CC[C@@H]1[C@@H]2CC[C@@]2(C)[C@H]1CC[C@]2(C)O,Potency,PAD,inactive
same,Potency,PC15,inactive
same,Potency,PC26,inactive
same,Potency,PC49,inactive
same,Potency,SC27B,inactive
same,Potency,TAB109,inactive
same,Potency,TAB113,inactive
same,outcome,HaCat [1],inactive
same,max response,NIH3T3,-6.95%
same,outcome,HACAT [2],inactive
same,Potency,MCC-13,inactive
same,Potency,MCC-26,inactive

# — PubChem BioAssay (NCATS)
